Data taken from PubChem BioAssay (NCATS).
Values joined by “and” are separate entries in the source; they are usually repeats but may differ in a detail not shown here. Equal values may be shown once. Records with an inconclusive call do not appear. A call without a number means that no potency is given here. Active and inactive are the calls of the source. The call rests on the fitted dose curve.

experiment: Primary qHTS to identify inhibitors of SARS-CoV-2 cell entry (AID 1645846); conditions: SARS-CoV-2 pseudovirus cell entry assay, luminescence; activity change, negative = inhibition: at 57.1 µM (top of the series) unless noted; series mostly up to 57.1 µM; further: nearly all actives have a fitted effect of over 45% in size
Method in brief: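 Luminescence readout (Bright-Glo luciferase) 48 h after pseudoparticle addition. HEK293-ACE2 cells, 1500/well; compound pre-incubation 1 h; Normalized to spike PP and bald PP.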
Potency means the concentration at half of the fitted maximal effect.

SMILES | outcome | activity change, negative = inhibition | Potency
CCN(CC)CCNC(=O)c1ccc(N)cc1 | inactive | – | –
COC(=O)/C=C\C(=O)OC | – | -18.2% | –
CC(=O)[C@H]1CC[C@H]2[C@@H]3C=CC4=CC(=O)CC[C@@]4(C)[C@@H]3CC[C@]12C | – | -10.8% | –
COc1ccc(NS(=O)(=O)c2ccc(N)cc2)nn1 | inactive | – | –
C[C@](N)(Cc1ccc(O)cc1)C(=O)O | inactive [at 5.25 µM] | – | –
CCC1=C(C)CN(C(=O)NCCc2ccc(S(=O)(=O)NC(=O)NC3CCC(C)CC3)cc2)C1=O (centres undefined) | inactive | – | –
CC1(C)O[C@@H]2C[C@H]3[C@@H]4CCC5=CC(=O)C=C[C@]5(C)[C@@H]4[C@@H](O)C[C@]3(C)[C@]2(C(=O)CO)O1 | inactive | – | –
C[C@H]1O[C@@H](n2cc(F)c(=O)[nH]c2=O)[C@H](O)[C@@H]1O | – | -10.7% and -12.7% | –
Cc1ccnc(NS(=O)(=O)c2ccc(N)cc2)n1 | inactive | – | –
CC(=O)CC/C=C(\C)CC/C=C(\C)CC/C=C(\C)CCC=C(C)C | – | -24.7% | –
c1ccc(-c2nc[nH]c2-c2ccccc2)cc1 | inactive | – | –
CC(=O)Nc1ccc(S(=O)(=O)Nc2cc(C)on2)cc1 | inactive | – | –
CN1[C@@H]2CC(OC(=O)[C@H](CO)c3ccccc3)C[C@H]1[C@@H]1O[C@@H]12 (some centres undefined) | inactive | – | –
Cc1ccc(C(=O)c2ccc(CC(=O)O)n2C)cc1 | inactive | – | –
C[C@H](CS)C(=O)N1CCC[C@H]1C(=O)O | inactive | – | –
OCCc1ccccc1 | inactive | – | –
CC(=O)OCC(=O)[C@@]1(O)CC[C@H]2[C@@H]3CCC4=CC(=O)CC[C@]4(C)[C@H]3C(=O)C[C@@]21C | – | -2.62% and -39.8% | –
CCS(=O)(=O)CCn1c([N+](=O)[O-])cnc1C | inactive | – | –
O=C(CCBr)N1CCN(C(=O)CCBr)CC1 | inactive | – | –
CC(=O)OCC(=O)[C@@]1(OC(C)=O)[C@@H](C)C[C@H]2[C@@H]3C[C@H](F)C4=CC(=O)C=C[C@]4(C)[C@@]3(F)[C@@H](O)C[C@@]21C | inactive | – | –

SMILES | outcome | activity change, negative = inhibition | Potency
O=C(O)C(S)C(S)C(=O)O (centres undefined) | inactive | – | –
COc1ccc2cc1Oc1cc3c(cc1OC)CC[N+](C)(C)[C@H]3Cc1ccc(cc1)Oc1c(OC)c(OC)cc3c1[C@@H](C2)[N+](C)(C)CC3 | inactive | – | –
Cc1ccccc1OCC(O)CO (centres undefined) | inactive | – | –
O=c1c(C2CC(c3ccc(-c4ccc(Br)cc4)cc3)Cc3ccccc32)c(O)sc2ccccc12 (centres undefined) | – | – | 14.1 µM (active)
CC(=O)OCC[N+](C)(C)C | – | 3.83% | –
O=C(Oc1ccccc1)c1ccccc1O | inactive | – | –
CC(C)=CCC/C(C)=C/CO | – | 2.42% | –
O=C(/C=C/c1ccccc1)OCc1ccccc1 | – | -14.8% | –
CCCC(=O)OCOC(=O)C1=C(C)NC(C)=C(C(=O)OC)C1c1cccc(Cl)c1Cl (centres undefined) | inactive | – | –
CCC(Cc1c(I)cc(I)c(N)c1I)C(=O)O (centres undefined) | inactive | – | –
CC(=O)Nc1c(I)cc(I)c(C(=O)O)c1I | inactive | – | –
O=C(N[C@H](CO)[C@H](O)c1ccc([N+](=O)[O-])cc1)C(Cl)Cl | – | 2.2% | –
C1COC(NC(C2CC2)C2CC2)=N1 | – | 1.02% | –
CCCNC(C)C(=O)Nc1ccccc1C (centres undefined) | inactive | – | –
Cc1ccccc1N1CCN(CCc2nnc3n2CCCC3)CC1 | inactive | – | –
O=C(O)/C=C\C(=O)O | inactive | – | –
Nc1ncn([C@H]2C[C@H](O)[C@@H](CO)O2)c(=O)n1 | – | -12.8% | –
Cc1nnc(NS(=O)(=O)c2ccc(N)cc2)s1 | – | 4.32% and -12.1% | –
CC(C)CN(C[C@@H](O)[C@H](Cc1ccccc1)NC(=O)O[C@H]1CO[C@H]2OCC[C@H]21)S(=O)(=O)c1ccc(N)cc1 | inactive | – | –
